The source of these data is the supplement of paper PMC7366291.

Settings in all cases: 25 µM; exposure: 24-48 hpf
For assay [1], the system named is Danio rerio Tg(wt1b:EGFP) embryo, pronephros. The experiment in a line: glomerular separation, fold change vs DMSO control; higher = glomeruli further apart (abnormal). The procedure, abridged: (§1)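 Dechorionated Tg(wt1b:EGFP) zebrafish embryos were exposed to 25 μM compound in 0.5% DMSO, HEPES-buffered E3 with 0.003% PTU, from 24 to 48 hpf at 28.5°C. Pronephroi were imaged dorsally in agarose-filled 96-well plates (470 nm, 10 z-slices). On maximum projections, 16 reference points were set manually in Fiji and a macro computed distances and angles. Values more than 2 SD from the feature mean were excluded. Each feature is a fold change relative to the mean of same-day DMSO controls.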

Assay [2] shares this test system. Put plainly: glomerular width (mean of left and right), fold change vs DMSO control; higher = wider glomerulus. The procedure, abridged:
as §1

Assay [3] shares this test system. Put plainly: fraction of imaged embryos annotated as normal kidney; higher = less nephrotoxic; extreme values may be limits of the assay. The procedure, abridged:
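The value given is the share of embryos in each treatment scored as having a normal kidney. To obtain it, dechorionated Tg(wt1b:EGFP) zebrafish embryos were treated from 24 to 48 hpf at 28.5°C with 25 μM compound in 0.5% DMSO, in 5 mM HEPES-buffered E3 with 0.003% PTU. Pronephroi were imaged by widefield fluorescence (470 nm, 10 z-slices), and every embryo was annotated by hand from maximum projections.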

Assay [4] shares this test system. Put plainly: pronephric angle neck segment to proximal convoluted tubule (mean of left and right), fold change vs DMSO control; higher = larger pronephric angle. The procedure, abridged:
as §1

The structures appear in SMILES notation. Structures can show the parent of a compound that is named as a salt. ± gives the standard deviation or the standard deviation of the averaged measurements.

The compound `COc1ccccc1OCC(O)COC(N)=O` (stereo unspecified) [Methocarbamol] showed a glomerular separation in assay [1] of 1.02 ± 0.45. The compound further returned a glomerular width in assay [2] of 1.05 ± 0.03. Further, the “fraction of imaged embryos annotated as normal kidney” value (from here on “fraction of imaged embryos annotated”) in assay [3] was 0.833. In addition, the “pronephric angle neck segment” value in assay [4] was found to be 1 ± 0.013.
In the same order, the values of `CCN1CCN(c2cc3c(cc2F)c(=O)c(C(=O)O)cn3C2CC2)CC1` [Enrofloxacin] are 0.888 ± 0.34, 1.07 ± 0.12, 0.917 and 1.01 ± 0.037.
In the same order, the values of `NS(=O)(=O)c1cc2c(cc1Cl)N=CNS2(=O)=O` [Chlorothiazide] are 0.855 ± 0.11, 1.07 ± 0.043, 0.75 and 0.99 ± 0.057.
In the same order, the values of `CCN1CCCC1CNC(=O)c1cc(S(=O)(=O)CC)c(N)cc1OC` (stereo unspecified) [Amisulpride] are 0.971 ± 0.31, 1.04 ± 0.042, 0.9 and 0.9586 ± 0.0016.
The compound `CO[C@H]1/C=C/O[C@@]2(C)Oc3c(C)c(O)c4c(c3C2=O)C2=NC3(CCN(CC(C)C)CC3)NC2=C(NC(=O)/C(C)=C\C=C\[C@H](C)[C@H](O)[C@@H](C)[C@@H](O)[C@@H](C)[C@H](OC(C)=O)[C@@H]1C)C4=O` [Rifabutin] showed a glomerular separation in assay [1] of 1.4 ± 0.24. The compound also showed a glomerular width in assay [2] of 0.94 ± 0.1. Further, the “fraction of imaged embryos annotated” value in assay [3] worked out at 0.583. In addition, the “pronephric angle neck segment” value in assay [4] was 1.06 ± 0.011.
The matching figures for `O=c1[nH]c(=O)n([C@H]2C[C@H](O)[C@@H](CO)O2)cc1I` [Idoxuridine]: 1.12 ± 0.42, 1.05 ± 0.017, 0.667 and 1.05 ± 0.073.
Regarding `COc1ccccc1N1CCN(CCCCNC(=O)c2ccc3ccccc3c2)CC1`, the glomerular separation in assay [1] was found to be 0.691 ± 0.17. The same compound showed a glomerular width in assay [2] of 1.02 ± 0.049. The “fraction of imaged embryos annotated” value in assay [3] was determined as 0.917. Moreover, the “pronephric angle neck segment” value in assay [4] came out at 0.969 ± 0.018.
As to `CN(C)[C@@H]1C(O)=C(C(N)=O)C(=O)[C@@]2(O)C(O)=C3C(=O)c4c(O)cccc4[C@@](C)(O)[C@H]3[C@H](O)[C@@H]12` [Oxytetracycline dihydrate], the glomerular separation in assay [1] came out at 1.22 ± 0.44. In addition, the glomerular width in assay [2] came out at 0.955 ± 0.036. Moreover, the “fraction of imaged embryos annotated” value in assay [3] is 0.909. For the same compound, in assay [4], the “pronephric angle neck segment” value is 0.9153 ± 0.0078.
The matching figures for `COc1cc(-c2ccc(=O)[nH]n2)ccc1OC(F)F` [Zardaverine]: 1.12 ± 0.48, 0.9712 ± 0.0072, 0.583 and 0.994 ± 0.013.
In the same order, the values of `O=c1[nH]cc(F)c(=O)[nH]1` [5-fluorouracil] are 0.802 ± 0.22, 1.02 ± 0.042, 0.75 and 1.024 ± 0.0061.
The matching figures for `C[C@H]1O[C@H](O[C@H]2[C@H](O)[C@@H](O)[C@@H](O[C@H]3[C@H](O)[C@@H](O)C(O)O[C@@H]3CO)O[C@@H]2CO)[C@H](O)[C@@H](O)[C@@H]1N[C@H]1C=C(CO)[C@@H](O)[C@H](O)[C@H]1O` (stereo partly specified) [Acarbose]: 0.951 ± 0.24, 0.879 ± 0.1, 0.833 and 1.02 ± 0.014.
In the case of `CC(Oc1ccccc1)C(=O)N[C@@H]1C(=O)N2[C@@H]1SC(C)(C)[C@@H]2C(=O)O` (stereo partly specified) [Phenethicillin potassium salt], the glomerular separation in assay [1] came out at 0.88 ± 0.24. The compound further gave a glomerular width in assay [2] of 0.963 ± 0.057. In assay [3], the “fraction of imaged embryos annotated” value was determined as 0.667. For the same compound, in assay [4], the “pronephric angle neck segment” value was found to be 0.989 ± 0.028.
In the same order, the values of `Cc1cc(-c2ccccc2)nnc1NCCN1CCOCC1` [Minaprine dihydrochloride] are 1.13 ± 0.95, 1.03 ± 0.03, 0.75 and 0.9963 ± 0.0098.
In assay [1], `C=C(CC)C(=O)c1ccc(OCC(=O)O)c(Cl)c1Cl` [Ethacrynic acid] registered a glomerular separation of 1.05 ± 0.28. Moreover, the glomerular width in assay [2] amounted to 1.02 ± 0.0053. Besides, the “fraction of imaged embryos annotated” value in assay [3] amounted to 0.75. In addition, the “pronephric angle neck segment” value in assay [4] came to 0.9182 ± 0.0012.
The matching figures for `Cc1cccc(C)c1NC(=O)C(C)N` (stereo unspecified) [Tocainide hydrochloride]: 1.08 ± 0.37, 0.975 ± 0.0083, 1 and 0.941 ± 0.048.
In assay [1], `CN(C)CCOC(=O)COc1ccc(Cl)cc1` [Meclofenoxate hydrochloride] had a glomerular separation of 1.19 ± 0.36. The compound also came in with a glomerular width in assay [2] of 1.02 ± 0.049. Further, the “fraction of imaged embryos annotated” value in assay [3] is 0.667. In assay [4], the “pronephric angle neck segment” value is 1.05 ± 0.057.
The matching figures for `CN[C@H](CC(C)C)C(=O)N[C@H]1C(=O)N[C@@H](CC(N)=O)C(=O)N[C@H]2C(=O)N[C@H]3C(=O)N[C@H](C(=O)N[C@H](C(=O)O)c4cc(O)cc(O)c4-c4cc3ccc4O)[C@H](O)c3ccc(c(Cl)c3)Oc3cc2cc(c3O[C@@H]2O[C@H](CO)[C@@H](O)[C@H](O)[C@H]2O[C@H]2C[C@](C)(N)[C@H](O)[C@H](C)O2)Oc2ccc(cc2Cl)[C@H]1O` [Vancomycin hydrochloride]: 0.943 ± 0.23, 0.978 ± 0.033, 0.909 and 1.06 ± 0.077.
For the compound `C[C@H](CCC(=O)O)[C@H]1CC[C@H]2[C@@H]3CC[C@@H]4C[C@H](O)CC[C@]4(C)[C@H]3CC[C@]12C` [Lithocholic acid], the glomerular separation in assay [1] was found to be 1.26 ± 0.64. In assay [2], this compound had a glomerular width of 0.839 ± 0.085. Further, in assay [3], the “fraction of imaged embryos annotated” value is 0.364. In addition, in assay [4], the “pronephric angle neck segment” value is 0.929 ± 0.046.
The matching figures for `CCc1nn(CCCN2CCN(c3cccc(Cl)c3)CC2)c(=O)n1CCOc1ccccc1` [Nefazodone hydrochloride]: 0.987 ± 0.43, 1.05 ± 0.061, 0.727 and 0.989 ± 0.012.
